Bioassay records (PubChem)
The list is not random: actives were taken first. Their share in the collection is about 11%.
NS1 inh = inhibitors of influenza NS1 protein function. Potency, µM (titrated, usually from 46.1 µM), without a hit: at the top dose activity, positive = more growth. 0.4% of 270,000 active. AID 2326; calls by dose curve; note: actives are rising curves; nearly all actives have a fitted effect of over 50% in size
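Compounds were scored for reversing the slow growth caused by influenza A NS1 in S. cerevisiae, measured by optical density at 600 nm. Assay medium contained 2% galactose at pH 6.0; NS1-free yeast of the same strain were the positive control.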
Pf growth 96h = inhibits malaria parasite growth, 96 h; P. falciparum luciferase reporter growth, 96 h; Potency, µM (doses to about 28.7 µM), without a hit: at the top dose activity change, negative = inhibition, hits mostly inhibitors; 6.9% of 320,000 active; AID 504834; note: % is set by controls: 0 for no effect and ±100 for the full control effect
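Erythrocytes infected with luciferase-expressing P. falciparum were dispensed at 2% hematocrit and 0.05% parasitemia (final), then incubated with compounds 96 hours at 37 C in 5% CO2. Luminescence after detection reagent addition reported growth.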
Sm TGR inh = blocks Schistosoma mansoni thioredoxin glutathione reductase; Q962Y6; purified TGR, DTNB reduction, TNB absorbance 405 nm; Potency, µM (highest dose often 114 µM), inactives show at the highest dose activity change, negative = inhibition, hits mostly inhibitors; 3% of 360,000 active; note: % is set by controls: 0 for no effect and ±100 for the full control effect; nearly all actives have a fitted effect of over 60% in size
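TGR 20 nM + NADPH 100 uM (dispensed conc.), cpd preinc 15 min RT; start with NADPH (500 uM addition) then DTNB (15 mM addition). Kinetic TNB absorbance, 405 nm filter. Four-parameter Hill fit across titration.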
Pf growth 48h = P. falciparum growth inhibition at 48 hours (one generation). Potency, µM (highest dose often 28.7 µM), without a hit: at the highest dose activity change, negative = inhibition, most hits filed as inhibitors. P. falciparum luciferase growth in erythrocytes, 48 h. AID 504832. 5.9% of 310,000 active; note: % is set by controls: 0 for no effect and ±100 for the full control effect
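Erythrocytes infected with P. falciparum carrying an integrated firefly luciferase reporter (2% hematocrit, 0.1% parasitemia final) were exposed to compounds in RPMI 1640 with 0.5% Albumax at 37 C, 5% CO2. Growth inhibition was scored as reduced luminescence.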
AMA1-RON2 inh = inhibitors of Plasmodium falciparum AMA1-RON2 interaction | AlphaScreen AMA1-biotinylated RON2 peptide binding | Potency, µM (series often up to 58.2 µM), for inactives: top-dose activity change, negative = inhibition, most hits filed as inhibitors | 0.2% of 360,000 active;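 note: 0% = vehicle wells and -100% = peptide control; nearly all actives have a fitted effect of over 45% in size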
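AMA1 (3D7) with his tag at 25 nM final met compounds first, then biotinylated RON2 peptide at 25 nM; detection used donor plus acceptor beads, 10 µg/mL apiece, read by AlphaScreen after 30 min at room temperature.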
Active calls of the source: *; ? = inconclusive; . = no result shown; [ ] = another dose, or the depositor's remark. Unless noted, calls come from the whole dose curve; as a rule, active = well fitted curve in the direction sought with a large enough effect; inconclusive = small, poorly fitted or top-dose-only effect, or another doubt; inactive = no such curve, though single readings can be large; an effect the other way counts as inactive or inconclusive. Potency is the fitted concentration of half-maximal effect.

SMILES	NS1 inh	Pf growth 96h	Sm TGR inh	Pf growth 48h	AMA1-RON2 inh
CCn1nc(C)c(CN2CCN(Cc3cccc(OC)c3)C(CCO)C2)c1C (stereo not given)	4%	12µM*	0%	-3%	-14%
CCOc1ccc(NC(=O)Nc2cc(OCC(F)(F)F)cc(OCC(F)(F)F)c2)cc1	14%	1.9µM*	3%	0.83µM*	-16%
CCNc1ccccc1CP(=O)(c1ccccc1)c1ccccc1O (stereo not given)	21%	12µM*	0.5µM*	13µM*	?
CC1CCN(S(=O)(=O)c2ccc3nc(N4CCN(c5ccccc5)CC4)ccc3c2)CC1	-2%	10µM*	-3%	-3%	6%
O=C(/C=C/c1ccco1)NCc1ccc2c(c1)OCO2	2%	-4%	14µM*	8%	5%
COc1ccc(-c2nc(CS(=O)CC(=O)N3CCOCC3)c(C)o2)cc1OC (stereo not given)	-2%	?	40µM*	7%	0%
CC1CCN(S(=O)(=O)c2ccc3[nH]c(=O)cc(C(=O)O)c3c2)CC1	0%	2.9µM*	-1%	0%	-12%
CCOC(=O)c1[nH]c(C)c(C(=O)OC)c1C	-30%	102%	18%	92%	-3%
CN1CCN(Cc2nc3ccccc3c(=O)n2Cc2nc(-c3ccc([N+](=O)[O-])cc3)cs2)CC1	20%	2.6µM*	-5%	?	?
CCN(CC)C(=O)[C@H]1CC(CC(=O)NCCCn2ccnc2)C(=O)N2CCc3c([nH]c4ccccc34)[C@]12C (stereo not given in full)	.	.	.	.	-14%
O=C(NC(=S)Nc1ccc(N2CCOCC2)c(Cl)c1)c1cccs1	6%	2.3µM*	.	?	-19%
O=C(Nc1ncccc1O)c1cccc(S(=O)(=O)N2CCCc3ccccc32)c1	.	-49%	-16%	-5%	91%
Cc1ccnc(NC(=O)c2cccc(S(=O)(=O)N3CCCc4ccccc43)c2)c1	.	1.9µM*	5%	1.9µM*	-8%
Cc1ccc(S(=O)(=O)c2nc(-c3ccc(Cl)cc3)oc2N2CCCCCC2)cc1	.	.	40µM*	.	.
CCS(=O)(=O)Nc1ccc(C2=NN(C(=O)c3ccco3)C(c3ccc(C)cc3)C2)cc1 (stereo not given)	?	?	0%	10µM*	-3%
OCCC1CN(Cc2cnc(N3CCOCC3)s2)CCN1C1CCCC1 (stereo not given)	?	-3%	-1%	-10%	-3%
COc1ccc(-n2c(SCC(=O)NCc3ccccc3)nc3c([nH]c4ccccc43)c2=O)cc1	.	.	10%	.	.
CCN(CC)CCCN1C(=O)C(=O)/C(=C(/O)c2ccc3c(c2)CC(C)O3)C1c1cccnc1 (stereo not given)	13%	1.5µM*	3%	11%	.
CCOc1ccc(CCNC(=O)c2c(C)noc2C)cc1OCC	.	-4%	-2%	?	16%
CCc1nc2ccc(C(=O)NC3CCN(Cc4ccccc4)CC3)cn2c1N(C)Cc1ccc(N(C)C)cc1	.	.	.	.	22µM*
CC(C)NC(=O)/C(=N\O)c1ccccc1	5%	46%	11%	34%	-3%
CCc1cc2c(cc3c(=O)n(CC(=O)NC(C)c4ccccc4)ncn32)s1 (stereo not given)	.	.	0%	.	.
COc1ccc(C2CC(c3ccc4ccccc4c3)=NN2C(=O)CN2CCC(C(N)=O)CC2)cc1 (stereo not given)	.	?	5%	?	-11%
COc1ccc(CCNC(=O)Cn2cnc3c(cnn3C(C)(C)C)c2=O)cc1OC	-8%	10µM*	4%	7%	-14%
COC(=O)[C@@]1(Cc2ccc(F)cc2)[C@H]2c3cc(C(=O)N(C)C)n(C)c3C[C@H]2CN1C(=O)c1ccccc1	.	.	.	.	-8%
SMILES	NS1 inh	Pf growth 96h	Sm TGR inh	Pf growth 48h	AMA1-RON2 inh
COc1ccc(-c2ccnc3nc(-n4cccc4)nn23)cc1	?	?	?	?	-25%
COc1ccc(NC(=O)c2ccc3c(c2)NC(=O)CS3)cc1	.	40%	-8%	85%	0%
COCCNC(=O)C1CCCN(C(=O)c2ccc(C(F)(F)F)nc2C)CC1 (stereo not given)	.	.	.	.	-8%
O=C(Cn1ncc2ccccc21)N1CCc2ccccc21	?	4.7µM*	-2%	7%	-1%
COc1ccc(Nc2sc(C(=O)c3ccc(Cl)cc3)c(N)c2C(=O)Nc2ccccc2OC)cc1	0%	.	0%	10µM*	-14%
CC(=O)NCc1ccc(C(=O)CCl)s1	0%	?	14µM*	4.1µM*	-3%
Cc1ccc(-n2ncc3c(NCc4cccnc4)ncnc32)cc1C	-21%	60%	-1%	118%	14%
Cc1ccc2c(c1)N(C(=O)NCc1ccccc1)CCO2	.	.	0%	.	.
COC(=O)C1=CN(c2ccc3c(c2)OCO3)C(N)=C(C#N)C1c1cccc(F)c1 (stereo not given)	.	.	.	.	1%
O=C(Nc1ccc2nc3n(c(=O)c2c1)CCCCC3)C(=O)N1CCN(c2ccccc2)CC1	1%	?	0%	1.3µM*	11%
CC(=O)c1c(C)[nH]c(C(=O)CSc2nnc(-c3ccco3)n2Cc2ccccc2)c1C	-7%	0.059µM*	40µM*	?	-4%
CCNC(=O)NC1(C(=O)Nc2ccc3c(c2)CCC3)CCCCC1	-2%	2.9µM*	?	1%	72%
CC(C)(C)c1ccc(OCCC(=O)Nc2cccc(S(=O)(=O)NC3=NCCCCC3)c2)cc1	.	?	3%	12µM*	-10%
CC1(c2ccccc2)CC(C)(C)N(C(=O)CSc2nnc(N)s2)c2ccccc21 (stereo not given)	-8%	5.2µM*	-4%	?	15%
O=C(/C=C/c1ccco1)NCC1COc2ccccc2O1 (stereo not given)	-7%	-11%	0.89µM*	6%	-2%
O=C(Nc1cccc(S(=O)(=O)N2CCCCC2)c1)c1ccc2ncsc2c1	4%	-4%	5%	12%	0%
CC(C)c1ccc(N2C(=O)CSC23C(=O)N(C)c2ccccc23)cc1 (stereo not given)	.	.	8%	.	.
CCOC(=O)CCn1nnc(N)n1	0%	10µM*	1%	4%	4%
CC1(C)COCN1C(=O)c1ccc(Cl)c(Cl)c1	.	16%	-1%	1%	-3%
O=C(Nc1ccc(F)c(F)c1)c1ccc(F)c(S(=O)(=O)N2CCC3(CC2)OCCO3)c1	.	10µM*	-1%	?	-14%
CCC(C)(C)NC(=O)C(c1ccc(OC)cc1)N(CCOC)C(=O)CCC(=O)Nc1nccs1 (stereo not given)	2%	?	.	-18%	-1%
COc1ccc(-c2nncnn2)cc1	-33%	6.6µM*	-22%	?	-17%
C=CCn1c(SCc2csc(C)n2)nc2sc3c(c2c1=O)CCCC3	12%	-88%	3%	.	-28%
CC(NC(=O)CSc1ccccc1)c1ccccc1 (stereo not given)	-19%	?	0%	9%	-7%
CCC(c1nnnn1C(C)(C)CC)N(CCCO)Cc1cc2cc(C)cc(C)c2[nH]c1=O (stereo not given)	-71%	10µM*	?	8.3µM*	-7%
O=C1COc2ccc(C(=O)COC(=O)c3cc(S(=O)(=O)N4CCOCC4)ccc3F)cc2N1	-11%	14%	?	?	19%
